# Over roughly 33,000 sequences, “E-score (-0.5 to 0.5)” has its median near -0.015; the highest 2% begin near 0.3. The full list was thinned out, with the highest values kept by preference.
# Target: T1, Abf1 (UniProt P14164)
# T1 sequence: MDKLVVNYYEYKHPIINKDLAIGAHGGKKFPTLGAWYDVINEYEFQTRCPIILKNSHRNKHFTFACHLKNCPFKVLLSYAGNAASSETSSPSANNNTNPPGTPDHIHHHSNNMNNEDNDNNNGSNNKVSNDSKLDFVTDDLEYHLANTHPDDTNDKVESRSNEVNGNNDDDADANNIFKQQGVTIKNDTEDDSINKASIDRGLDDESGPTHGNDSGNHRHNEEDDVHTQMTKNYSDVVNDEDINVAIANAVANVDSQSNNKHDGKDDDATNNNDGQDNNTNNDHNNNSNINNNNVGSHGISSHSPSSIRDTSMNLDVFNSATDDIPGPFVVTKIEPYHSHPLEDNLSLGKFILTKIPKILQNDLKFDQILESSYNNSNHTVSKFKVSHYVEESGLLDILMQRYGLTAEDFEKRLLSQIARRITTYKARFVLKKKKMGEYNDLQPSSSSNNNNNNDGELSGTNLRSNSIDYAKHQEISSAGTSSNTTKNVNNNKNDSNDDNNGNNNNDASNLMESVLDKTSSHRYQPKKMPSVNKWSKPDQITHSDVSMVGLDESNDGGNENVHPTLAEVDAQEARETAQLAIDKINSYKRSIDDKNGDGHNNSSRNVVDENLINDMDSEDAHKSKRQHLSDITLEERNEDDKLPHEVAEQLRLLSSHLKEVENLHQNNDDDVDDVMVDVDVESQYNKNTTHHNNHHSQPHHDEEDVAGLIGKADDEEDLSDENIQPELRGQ
# Assay: PBM E-score (8-mer binding enrichment) (E-score (-0.5 to 0.5)); higher = stronger / more preferred TF binding
# Details: protein concentration: 200 nM; construct: GST-full length
# Outline: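 Yeast transcription factors carrying a GST tag, as full-length proteins or DNA-binding domains, were produced by PURExpress in vitro transcription/translation. About 100-200 nM protein was applied to universal all-10-mer Agilent arrays, double-stranded by primer extension on fresh or once-stripped slides. Bound protein was detected with fluorescent anti-GST, and scans were normalised with masliner. The Universal PBM Analysis Suite gave each ungapped eight-base word, pooled with its reverse complement, an E-score, a modified Wilcoxon-Mann-Whitney statistic.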
row,Sequence,PBM E-score
1,CTGCTGGC,-0.25
2,ACGACCAC,0.131
3,TGTCGTAA,0.103
4,AGCGATAG,0.0445
5,CTCGGGAA,0.0853
6,TCGTATAA,0.4
7,ATCAGGGA,-0.0561
8,GTGACTAA,0.327
9,CAGAGGAA,-0.148
10,CATTCGCC,0.0362
11,ACGAACGG,0.312
12,AGCACGAA,0.217
13,CTGTCACA,0.138
14,GGGAACCA,-0.249
15,TGATAAAA,0.337
16,CGTTATAA,0.149
17,CGTTCGAA,0.311
18,ACTCTATA,0.145
19,CGGCCGAG,0.0212
20,CACGCCGG,-0.0297
21,TACACCCA,-0.015
22,CTTATCAA,0.164

row,Sequence,PBM E-score
1,AAAGTGAA,-0.0183
2,ACCGGACC,-0.113
3,GTCGCGAC,0.32
4,GTTCTTAA,0.124
5,ATCACTAC,0.375
6,ATACGAAT,0.275
7,GTGGTGTA,-0.0517
8,CTGATCTA,-0.106
9,CGATTGGC,-0.0866
10,CAGCGATA,0.16
11,AATGACGA,0.36
12,GGTCACGA,0.27
13,GTCATTAA,0.385
14,CGTGGGAG,0.0501
15,CTTACGAC,0.103
16,CAGCAGAG,-0.263
17,GGACAAAA,-0.0523
18,AGCAGATG,-0.0843
19,ACAGTTGA,-0.00384
20,ACGATAAA,0.352
21,ATCGTCAT,0.349
22,GCAGGGAC,-0.131

row,Sequence,PBM E-score
1,GGTATATA,0.161
2,CGCGTTGA,0.0564
3,TCGATAAA,0.207
4,GGGTAGAA,-0.0486
5,GCGTGTGA,-0.00541
6,ATAATTAA,0.274
7,ACGTGACC,0.0122
8,CAGTCGGG,0.0146
9,AGGTGAGA,0.0141
10,ACATACCT,-0.0525
11,GAACGAGA,0.0551
12,ACGTGACG,0.201
13,ATCACGGA,0.246
14,CTCGAATC,-0.0489
15,AAAATCAC,0.352
16,CCTGATGA,0.139
17,ACTTTGTA,0.0728
18,CGACAAAA,0.241
19,AGCGTCAC,-0.00719
20,CCGAACTA,-0.143
21,AGTGACGA,0.422
22,ATGATTGA,0.346

row,Sequence,PBM E-score
1,CGACATCG,0.301
2,ACACGATA,0.295
3,AAAATCAG,0.193
4,GTTGACAA,0.16
5,CGTATGAG,0.189
6,AGATGCCC,-0.144
7,CACGGCGG,0.00732
8,CGCGATTA,0.0309
9,ACGACAGG,0.05
10,CAACTCGC,0.0334
11,CTGTGATC,0.0861
12,GACAGGAA,0.0498
13,GGCCCTTA,-0.233
14,AATGATCA,0.347
15,ACACGGCG,0.305
16,ACCCCTAC,-0.271
17,GCCGTTTA,0.102
18,ACTCGTCT,0.0807
19,ATGACGAC,0.265
20,ATGACCTA,0.235
21,ATCATCAG,0.16
22,CTCTCGTC,0.011

row,Sequence,PBM E-score
1,GTTAGCGA,0.32
2,CTCTGTGA,-0.118
3,GCTATCCA,0.00713
4,ATTTATTG,0.0665
5,AACCGTCT,-0.0069
6,AATATCAG,0.119
7,CCCATTTC,-0.182
8,GATACGAC,0.148
9,ACCATCCC,-0.155
10,CATCCTCC,-0.127
11,AAATATCC,0.0659
12,GGCGTCAA,-0.206
13,AATCATCG,0.179
14,ATGATGAA,0.306
15,CCTTGAAG,-0.111
16,CTTGATAA,0.138
17,GTTAGCAA,0.104
18,TTACGAAA,0.279
19,ATAGTGAC,0.35
20,CCGACACC,-0.195
21,ATAGTGAG,0.069
22,ACCACGCT,-0.0224

row,Sequence,PBM E-score
1,GTACGTAA,0.343
2,CCTTATCA,0.236
3,CTTATGTC,0.00318
4,AATACTAC,0.301
5,AACAGAGC,-0.0439
6,ACGCACCA,-0.101
7,ATGATTGC,0.0463
8,CGCAAAAG,-0.0748
9,AACATCAG,0.0871
10,CCACGACA,0.0558
11,AGCCCACA,-0.0569
12,CCTGGCGA,-0.127
13,TCAACGCA,-0.00848
14,CGTTATAC,0.303
15,TCTTGTAA,0.0644
16,TAACGAGA,0.295
17,GCCGAAAC,-0.0478
18,AAGTGAGG,-0.0213
19,ATATTAAA,0.33
20,AGGCCCTA,-0.113
21,AGACCTAA,-0.206

# From the supplement of paper PMC3334620
